Eya2 inh: Eya2 (human) phosphatase inhibition; O00167; recombinant Eya2, OMFP fluorescence dephosphorylation (OMFP is methylfluorescein phosphate); Potency, µM (highest dose often 76.9 µM), without a hit: at the highest dose activity, negative = inhibition, hits mostly inhibitors; 330,000 compounds, 0.006% hits; AID 488837; also: potency is read from the fitted curve at half-maximal effect; % is scaled to controls: 0 for no effect and ±100 for the full control effect
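Eya2 (0.2 uM) preincubated 10 min at ambient with compound, then OMFP substrate added at 50 uM; 10 min reaction in 50 mM HEPES pH 7.5, 50 mM NaCl, 5 uM MgCl2, 0.05% BSA, 1 mM DTT. Fluorescence read at Ex 485/Em 525 nm.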
Six1-Eya2 blk: Six1/Eya2 interaction inhibition. Q15475+O00167. AlphaScreen GST-Six1/His-Eya2 binding, biochemical; stronger effect = lower value. activity change, % (no concentration beside the values). 360,000 compounds, 0.56% hits; in the data active = activity change below about -65%; inconclusive = mostly about -30% to -63%; also: % is scaled to controls: 0 for no effect and ±100 for the full control effect
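GST-Six1 + His-Eya2 (5X stock: 250/500 nM); Tris pH 8.0, 300 mM NaCl, 0.05% BSA, 0.02% Tween 20; GSH donor/Ni acceptor beads; 1 h 37 °C dark; AlphaScreen readout.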
L3MBTL1 inh-1: L3MBTL1 (human) inhibition; AID 485360; AlphaScreen L3MBTL1–H3K9me1 peptide binding; 230,000 compounds, 0.66% hits; Potency, µM (titrated, usually from 57.1 µM), for inactives: at the top dose activity, negative = inhibition, most hits filed as inhibitors; also: potency is read from the fitted curve at half-maximal effect; % is scaled to controls: 0 for no effect and ±100 for the full control effect; nearly all actives have a fitted effect of over 60% in size
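L3MBTL1 (50 nM) pre-complexed 30 min with biotinylated H3(1-15)K9me1 peptide (75 nM), then compounds added for 30 min at room temperature; AlphaScreen streptavidin donor/nickel chelate acceptor beads (10 ug/mL final) read after 30 min dark incubation.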
CtBP-E1A blk: inhibitors of CtBP/E1A interaction. activity change, % (concentration not given with the values). AlphaScreen GST-E1A/His-CtBP binding, 1536-well; stronger effect = lower value. 340,000 compounds, 0.49% hits; in the data active = activity change below about -65%; inconclusive = mostly about -30% to -63%; also: % is scaled to controls: 0 for no effect and ±100 for the full control effect
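AlphaScreen with 125 nM GST-E1A and 125 nM His-CtBP (5X stocks) in Tris pH 8.0, 300 mM NaCl, BSA, Tween 20, TCEP. Compounds preincubated 2 h at 37 deg C, then glutathione donor/nickel acceptor beads added for 1 h at 37 deg C in dark.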
CBFb RUNX1 block: blocks binding between human CBF-beta and RUNX1. Q01196+Q13951. AlphaScreen CBFb-His/RUNX1-biotin binding, biochemical. Potency, µM (titrated, usually from 59.8 µM), without a hit: top-dose activity, negative = inhibition, actives largely listed as inhibitors. 230,000 tested, under 10 active. AID 1477; also: % of control where 0% means no effect
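AlphaScreen proximity signal reports loss of binding between His-tagged CBF-beta and biotin-labelled RUNX1, each at 30 nM. Proteins are pre-associated for 20 minutes, compounds added for 15 minutes, then beads for 90 minutes, all at ambient temperature.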
MBNL1 CUG block: inhibitors of human MBNL1 binding to CUG repeat RNA; AID 2675; 280,000 compounds, 0.036% hits; Potency, µM (doses to about 57.5 µM), for inactives: at the highest dose activity change, negative = inhibition, actives largely listed as inhibitors; Q9NR56; TR-FRET MBNL1-His/biotin-(CUG)12 binding, 665/545 ratio; active = well fitted inhibition curve with a large enough effect in the signal ratio, with a control signal flat, not every such curve was filed as active; inconclusive = small, poorly fitted or top-dose-only effect, or effect the other way, or a change in a side signal; inactive = no such curve, though single readings can be large or run the other way; the % refers to the signal ratio; also: potency is read from the fitted curve at half-maximal effect; % is scaled to controls: 0 for no effect and ±100 for the full control effect
Target sequence (Q9NR56 whole entry, looked up): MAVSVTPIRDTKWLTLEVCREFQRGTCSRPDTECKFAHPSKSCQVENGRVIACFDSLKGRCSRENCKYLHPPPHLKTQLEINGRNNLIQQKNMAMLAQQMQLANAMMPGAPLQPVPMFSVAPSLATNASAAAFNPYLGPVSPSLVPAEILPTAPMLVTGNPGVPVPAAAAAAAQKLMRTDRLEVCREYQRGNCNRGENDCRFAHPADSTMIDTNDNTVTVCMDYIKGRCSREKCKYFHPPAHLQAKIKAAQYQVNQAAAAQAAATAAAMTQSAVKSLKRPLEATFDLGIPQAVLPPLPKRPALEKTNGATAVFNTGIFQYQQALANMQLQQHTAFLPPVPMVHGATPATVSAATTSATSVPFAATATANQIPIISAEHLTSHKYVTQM
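Ratiometric TR-FRET (665 over 545 nm, excitation 340 nm) tracks disruption of MBNL1-His/biotin-(CUG)12 complex after 60 min at room temperature, with compounds at 92 nM to 58 uM final.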
L3MBTL1 inh-2: L3MBTL1 binding inhibition validated | Potency, µM, usual class: inhibitors | L3MBTL1 methyl-lysine binding inhibition, biochemical qHTS | shares compounds with L3MBTL1 inh-1 | 500 compounds, 91% hits; also: potency is read from the fitted curve at half-maximal effect; nearly all actives have a fitted effect of over 70% in size
L3MBTL1 ctr: counter-screen for L3MBTL1 inhibitors: AlphaScreen signal interference. shares compounds with L3MBTL1 inh-1. 500 tested, under 10 active. Potency, µM (series often up to 57.1 µM), for the others: at the highest dose activity change, negative = inhibition, most hits filed as inhibitors. AlphaScreen counterscreen, signal inhibition; also: potency is read from the fitted curve at half-maximal effect; 0% is about no effect
The depositor's hits bear a star; ? = inconclusive; . = no result shown; [ ] = remark or other dose. Rows were chosen to be rich in hits. Some 0.89% of all compounds tested hit in one or more screens of this group. Unless noted, calls follow the shape of the dose curve; as a rule, active = well fitted curve in the direction sought with a large enough effect; inconclusive = small, poorly fitted or top-dose-only effect, or another doubt; inactive = no such curve, though single readings can be large; an effect the other way counts as inactive or inconclusive.

SMILES | Eya2 inh | Six1-Eya2 blk | L3MBTL1 inh-1 | CtBP-E1A blk | CBFb RUNX1 block | MBNL1 CUG block | L3MBTL1 inh-2 | L3MBTL1 ctr
c1ccc(COc2ncnc3c2ncn3CCCNC2CCN(Cc3ccccc3)CC2)cc1 | . | -15 | . | -4 | . | . | . | .
CCOC(=O)C1=C(COC(=O)/C=C/c2ccco2)NC(=O)NC1C (stereo not drawn) | -9% | -23 | 7.9µM* | 2 | . | . | 8.4* | -1%
O=C(O)CCCN1C(=O)/C(=C\c2ccco2)SC1=S | 4% | ? | 25µM* | -5 | ? | ? | ? | 1%
O=C(O)c1cc(-c2ccco2)nc2cc3ccccc3cc12 | 2% | -22 | 10µM* | -13 | ? | -1% | 0.84* | -19%
Cc1ccc(S(=O)(=O)Cc2ccc(C(=O)N3CCN(Cc4ccccc4)CC3)o2)cc1 | 10% | . | 32µM* | . | -4% | -14% | 15* | 3%
CCCc1nc2sc3c(SCC(=O)NCc4ccco4)ncnc3c2c2c1CCC2 | 4% | ? | 14µM* | ? | ? | ? | 19* | 3%
Cn1nccc1NC(=O)Nc1ccccc1 | 9% | 7 | . | -4 | . | ? | . | .
c1ccc(-c2nc(NCc3cccnc3)c3oc4ccccc4c3n2)cc1 | 5% | -24 | 7% | -27 | -3% | 5% | . | .
CSc1nc(NCCOCCO)c2sc3nc(-c4ccco4)c4c(c3c2n1)CCC4 | 1% | ? | 5.6µM* | -26 | . | 13% | 2.7* | -6%
CS(=O)(=O)c1ccc(CNC(=O)[C@H]2C[C@@H]2[C@H](NP(=O)(c2ccccc2)c2ccccc2)c2ccccc2)cc1 | . | . | . | . | 10% | . | . | .
O=C(Nc1nc(-c2ccco2)c(-c2ccco2)s1)c1ccc(F)cc1F | -15% | ? | 8.9µM* | -4 | . | . | 5.3* | -10%
Cc1nc(C)c(C(=O)Nc2ncc([N+](=O)[O-])s2)o1 | -11% | -7 | 40µM* | -1 | -29% | ? | 5.3* | 6%
O=C1C[C@@H](O)[C@@H](O)[C@H]2[C@@H]3C(=O)N(Cc4ccccc4)C(=O)[C@@H]3CC[C@H]12 | . | . | . | . | 1%[13.1 µM] | . | . | .
O=C(NCc1ccccn1)c1ccc(=O)oc1 | -6% | -87* | 16µM* | -79* | 1% | 3% | 21* | 26%
O=C(CCCN1C(=O)/C(=C/c2ccco2)SC1=S)Nc1ccccc1C(=O)O | 1% | ? | 7.1µM* | -24 | . | 18% | 3.4* | 0%
COc1ccc(C(=O)NC(C)c2nnc(SCC(=O)Nc3nc4ccccc4s3)n2C)cc1 (stereo not drawn) | -7% | -12 | 1% | -4 | 0% | -11% | . | .
COC(=O)c1ccc(NS(=O)(=O)c2ccccc2)o1 | -5% | 4 | . | 25 | -1% | -20% | . | .
Cc1cc(C)c2c(CN3CCCC3)cc(=O)oc2c1 | . | 12 | . | -17 | . | . | . | .
CCCCn1c(NS(=O)(=O)c2ccc(C)cc2)c(S(=O)(=O)c2ccccc2)c2nc3ccccc3nc21 | -10% | 1 | 5µM* | -4 | 2% | -16% | 21* | 0%
N#CC(C#N)=Cc1cccn1-c1ccc(C(=O)O)cc1 | 14% | -15 | 2µM* | 5 | . | 12% | 3* | 16%
Cc1nc(C)n(C(C)CC(=O)O)n1 (stereo not drawn) | 7% | 7 | 46% | -7 | -3% | -2% | . | .
Cc1ccc(-c2nn3c(C)nnc3s2)cc1NC(=O)c1ccc(-c2cccc(Cl)c2)o1 | -8% | -11 | 22µM* | -5 | -26% | 83% | 7.5* | 2%
CN(Cc1ccc(Cl)s1)C(=O)CN1C(=O)N(C)C2(CCCCC2)C1=O | 21% | 8 | -9% | -7 | . | . | . | .
CC(Cc1c[nH]c2ccccc12)C(=O)O (stereo not drawn) | 14% | -13 | 2µM* | -11 | . | ? | 3* | 2%
CNC(=O)COC(=O)c1cc(-c2ccco2)nc2ccccc12 | -18% | -9 | 28µM* | 23 | . | . | 3.4* | 2%
SMILES | Eya2 inh | Six1-Eya2 blk | L3MBTL1 inh-1 | CtBP-E1A blk | CBFb RUNX1 block | MBNL1 CUG block | L3MBTL1 inh-2 | L3MBTL1 ctr
N#C/C(=C/c1cccn1-c1cccc(C(=O)O)c1)c1ccc(Cl)cc1 | 6% | -29 | 25µM* | 4 | ? | -5% | 24* | ?
Cc1cccc(OCC(=O)NCC(=O)N/N=C/c2ccccc2)c1 | -7% | -2 | . | 3 | . | 1% | . | .
O=c1c2ccccc2nc2n1CCC2 | -22% | -26 | 28µM* | -16 | -3% | ? | 24* | ?
C[C@@H](NS(=O)(=O)c1cc(Cl)ccc1F)[C@H](O)c1ccccc1 | . | 3 | . | -5 | . | . | . | .
CCc1cc(C(=O)N2CCCc3ccccc32)sc1C | . | 1 | . | 2 | . | . | . | .
O=C(N/N=C/c1ccccc1)C(O)c1ccccc1 (stereo not drawn) | 5% | 4 | 4% | -12 | . | 1% | . | .
O=C1CCCCC(=O)[C@H](OC(=O)c2ccccc2)C[C@H](c2ccccc2)O1 | . | -3 | . | 0 | . | . | . | .
CC1(C)CC(=O)c2sc(NS(=O)(=O)c3ccc(F)cc3)nc2C1 | 6% | -5 | -5% | -6 | 5% | 6% | . | .
Cc1c(C(=O)O/N=C(\N)c2ccccn2)cccc1[N+](=O)[O-] | 4% | -25 | 5% | -15 | -4% | 21% | . | .
Oc1c(Br)cc(Br)cc1CNc1cccc2cccnc12 | 6% | -27 | 35µM* | . | . | ? | ? | -17%
NC(N)=N/N=C/c1cc([N+](=O)[O-])ccc1O | 0% | -20 | -3% | -29 | 5% | ? | . | .
CCCCN1Cc2c(nc3cc(-c4ccco4)[nH]n3c2=O)C1=O | 4% | 12 | 28µM* | 13 | -11% | . | 27* | -26%
COc1ccc(Cl)cc1NC(=O)COC(=O)c1cc(NS(=O)(=O)c2cccs2)ccc1O | 3% | 1 | 40µM* | 2 | 8% | 1% | ? | 6%
O=C(O)c1cc(-c2ccc(/C=C3\NC(=O)N(c4ccccc4)C3=O)o2)ccc1Cl | 1% | -16 | 20µM* | 3 | ? | . | 3* | 3%
Nc1cc2c(cc1[N+](=O)[O-])OCCO2 | 0% | -8 | -4% | -5 | -24% | . | . | .

Screening data: PubChem BioAssay, National Center for Advancing Translational Sciences (NCATS)
